High-throughput results: PubChem, National Center for Advancing Translational Sciences (NCATS)
Most compounds without a hit are left out; they make up all but 0.62% or so of the library.
Epigenetic derep: Quantitative High-Throughput Screen for Regulators of Epigenetic Control. Potency, µM (doses to about 53.9 µM), for inactives: at the top dose GFP activation, most hits filed as activators. murine LDR cells, GFP reporter derepression, 30 h. hit rate 0.2% among 280,000. AID 1865, 2009; further: potency means the concentration at half of the fitted maximal effect; % of control where 0% means no effect; nearly all actives have a fitted effect of over 60% in size
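Murine LDR cells bearing a silenced CMV-driven GFP reporter were exposed to compound for 30 h at 37 C. After PBS washes, GFP-positive cells (20-120 um objects) counted by laser-scanning microplate cytometry.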
uPA surface inh: qHTS for Inhibitors of Cell Surface uPA Generation | Potency, µM (series often up to 38.3 µM), for inactives: top-dose activity change, negative = inhibition, usual class: inhibitors | hit rate 0.31% among 330,000 | AID 540303, 2011 | cell surface uPA generation assay, qHTS; active means well fitted inhibition curve with a large enough effect; inconclusive means small, poorly fitted or top-dose-only effect; inactive means no such curve, though single readings can be large or run the other way; tested in mouse RAW 264.7 cells; further: potency means the concentration at half of the fitted maximal effect; on the % scale 0 is the no-effect control and ±100 the full control effect; nearly all actives have a fitted effect of over 55% in size
miR-21 reporter: qHTS Assay for Modulators of miRNAs and/orActivators of miR-21. HeLa miR-21 FLuc reporter, luciferase, 48 h. Potency, µM (series often up to 38.3 µM), inactives show top-dose activity change, positive = activation, most hits filed as activators. 340,000 tested, under 10 active;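 further: % of control where 0% means no effect; miR-21 action dims this reporter so a rising signal means less miR-21 action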
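HeLa miR-21-FLuc reporter line, endogenous miR-21; 2000 cells/well in DMEM/10% FBS; compound titration up to ~40uM final, 48 h, 37 degree Celsius; luciferase detection reagent, 15 min lysis, CCD luminescence.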
PINK1 expr mod: A Quantitative High throughput Screen to Identify Chemical Modulators of PINK1 Expression | PINK1 immunofluorescence, high-content cytometry, 24 h | Potency, µM (doses to about 76.6 µM), for inactives: top-dose activation (PINK1 increase), usual class: activators | hit rate 0.2% among 410,000 | AID 624263, 2012; active means well fitted activation curve with a large enough effect; inconclusive means small, poorly fitted or top-dose-only effect; cell line not stated here; further: potency means the concentration at half of the fitted maximal effect; % of control where 0% means no effect; nearly all actives have a fitted effect of over 65% in size
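PINK1 protein level read as immunofluorescence by microplate cytometer in a fixed, stained stable cell line after 24 h exposure to five compound concentrations, with CCCP as control.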
p53 reactivation: qHTS assay for re-activators of p53 using a Luc reporter. hit rate 0.063% among 320,000. AID 504706, 2011. Potency, µM (doses to about 92.2 µM), for inactives: top-dose activity change, positive = activation, usual class: activators. H1299 p53-A138V BP100-luciferase reporter, luminescence, 24 h; further: potency means the concentration at half of the fitted maximal effect; % of control where 0% means no effect; nearly all actives have a fitted effect of over 45% in size
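p53-null H1299 cells stably carrying temperature-sensitive p53-A138V and a BP100-luciferase reporter were pinned with compounds (4-point, 1:5 series) and held 24 hrs at 37 deg C. Luminescence was read 10 min after detection reagent.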
IL-2 act: qHTS of IL-2 Activators | IL-2 activation reporter assay, cell-based qHTS; stimulated with anti-CD3/CD4/CD28 beads; in transgenic mouse T cells | activation, % (series mostly up to about 46 µM) | hit rate 0.065% among 360,000; in the data active means activation above about 50%; inconclusive means mostly about 30% to 49%; further: 0% is about no effect
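Readout is EGFP and DsRed signal by fluorescent plate cytometry after 18 h at 37 degrees C. Transgenic mouse T cells (750/well) received compound for 60 min before bead stimulation (anti-CD3, anti-CD4, anti-CD28); memory T cells served as non-tolerant control.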
An asterisk follows results filed as active; ? = inconclusive; · = not tested or not shown; [ ] = dose if it differs, or a comment. Unless noted, the call rests on the fitted dose curve; in most records, active means well fitted curve in the direction sought with a large enough effect; inconclusive means small, poorly fitted or top-dose-only effect, or another doubt; inactive means no such curve, though single readings can be large; an effect the other way counts as inactive or inconclusive.

SMILES	Epigenetic derep	uPA surface inh	miR-21 reporter	PINK1 expr mod	p53 reactivation	IL-2 act
Cc1ccc(Nc2nc(N)c3ccccc3n2)cc1Cl	·	7.9µM*	-27%	11%	?	-1
COc1ccc2cc(CN(C(=O)c3cc(C)nn3C)C3CC3)c(-c3ccc(Cl)cc3)nc2c1	·	·	·	1%	·	·
Clc1ccc(CSc2snnc2-c2ccccc2)c(Cl)c1	-2%	-1%	-47%	5%	40µM*	-2
COc1ccc(/C=C/c2cc[n+](C)c3ccccc23)cc1OC	·	·	·	2%	·	·
Cc1ncc2c(c1CNC(=O)c1ccc3c(c1)OCO3)CCN(C(=O)/C=C/c1ccc(Cl)cc1)C2	·	·	·	0%	·	·
Cc1ccc(S(=O)(=O)Nc2ccccc2CNc2ccc(Br)cn2)cc1	1%	-4%	0%	16µM*	2%	-1
C[n+]1ccc(/C=C/c2cc[n+](C)c3ccccc23)c2ccccc21	·	·	·	4µM*	·	·
Cc1ccc(S(=O)(=O)Nc2ccccc2C(=O)Nc2nc(-c3ccc(F)cc3)cs2)cc1	-1%	13µM*	?	?	28%	-4
CCC1CN(CCNC(=O)c2cn3cc(C)ccc3n2)Cc2cc(OC)ccc2O1 (stereo not drawn)	·	·	·	3%	·	·
Cc1cc(C(c2nnnn2Cc2ccccc2)N2CCOCC2)c(C)n1-c1ccc2c(c1)OCO2 (stereo not drawn)	?	?	-1%	-6%[38.3 µM]	32µM*	-3
COc1cc(-c2cnc3ccccc3c2)cc2c1OCCN(C(=O)CCC(=O)c1ccc(F)cc1)C2	·	·	·	0%	·	·
S=C(NNc1ccnc2cc(Cl)ccc12)Nc1ccc(Cl)cc1Cl	0%	-23%	7%	8.9µM*	10%	2
COc1cccc(Cn2nc3c4cc(F)ccc4n(Cc4ccc(F)cc4)cc-3c2=O)c1	·	2%	0%	6%	-5%	0
COc1ccc(CNC(=S)N/N=C(/C)c2ccccc2)cc1	1%	-5%	-70%	-1%	28µM*	-7
Cc1ccc(N=Nc2c(O)[nH]c3ccc(F)cc23)cc1	?	0%	-67%	8%	23%	269*
CC(=O)N1CCN(c2ccc(NC(=O)c3ccco3)cc2)CC1	·	-4%	-53%	0%	?	0
CC(=O)c1cc(NC(=O)c2cccc(C(F)(F)F)c2)c(=O)oc1/C=C/N(C)C	18%	2%	1%	?	-4%	58*
Cn1nnnc1Sc1ncnc2scc(-c3ccc(-c4ccccc4)cc3)c12	·	2µM*	·	-1%	-10%	-4
c1ccc(-c2nnc(-c3ccccn3)nc2NC2CCCCC2)cc1	1%	-4%	14%	0%	35µM*	2
Cc1cccc(NC(=O)c2cnc3sccn3c2=O)c1	0%	10µM*	-59%	2%	6%	-2
COc1cc2c3nnc(-c4ccccc4)c-3cn(Cc3ccc(F)cc3)c2cc1OC	?	-2%	-8%	2%	0%	12
COc1ccc2c(c1)CCc1cnc(-n3ncc(C(=O)N(C)CCc4ccccn4)c3C)nc1-2	·	·	·	1%	·	·
Cc1cccnc1NCc1ccc(O)c2ncccc12	6.3µM*	-6%	?	14µM*	8%	-3
CC(C)(C)C(=O)/C=c1\s/c(=C\c2ccc(-c3ccc([N+](=O)[O-])cc3)o2)c(=O)n1CC(=O)NC(N)=O	?	-3%	-10%	3%	-6%	164*
CCCCOC(=O)c1ccc(NC(=O)CN2C(=O)NC3(CCCCCC3)C2=O)cc1	·	8.9µM*	·	1%	4%	0
SMILES	Epigenetic derep	uPA surface inh	miR-21 reporter	PINK1 expr mod	p53 reactivation	IL-2 act
Cc1cc(N2CCC(C)CC2)nc(NCc2ccccc2)n1	3%	?	28%	35µM*	-2%	-5
COc1ccc(OC)c(CN2C[C@H](Sc3ccc(F)cc3)C[C@H]2C(=O)N(C)C)c1	·	·	·	-1%	·	·
O=C(Nc1cccc([N+](=O)[O-])c1)c1cc2ccccc2cc1O	0%	-16%	13%	2.5µM*	2%	-3
COc1ccc(NC(=O)c2cc([N+](=O)[O-])ccc2O)cc1	3%	?	?	28µM*	-11%	-4
Cc1ccc2[nH]cc(/C=C/c3cc[n+](C)cc3)c2c1	·	-8%	?	3.5µM*	1%	71*
COC(=O)c1sc(NC(=O)c2cc(-c3ccccc3)nc3ccccc23)c(C#N)c1C	-1%	-12%	26%	5.6µM*	3%	0
NC(=O)C1CCCN(Cc2ccc3c(c2)CN(Cc2cn[nH]c2-c2ccc(F)cc2)CCO3)C1 (stereo not drawn)	·	·	·	-1%	·	·
Cc1cccc(C)c1OCc1cc(C(=O)N2CC3C[C@@H]4CC2C[C@H](C3)C4)no1	·	0%	-17%	16%	-19%	-7
CCOCCCNc1nc2c(C)cccn2c(=O)c1/C=C1\SC(=S)N(C(C)CC)C1=O (stereo not drawn)	3.2µM*	1%	3%	14%	-2%	18
Cc1cc(C(=O)NCc2nc(-c3cccc(NC(=O)c4cc(C)oc4C)c3)oc2C)nc(C)n1	·	·	·	1%	·	·
COc1cc2c3nnc(-c4ccc(F)cc4)c-3cn(Cc3cccc(F)c3)c2cc1OC	7.1µM*	6%	-12%	?	8%	76*
Cc1occc1C(=O)NCCN1Cc2ccccc2OC(c2ccccc2F)C1 (stereo not drawn)	·	·	·	0%	·	·
CCOC(=O)c1sc(NC(=O)c2cc(-c3ccc(C)cc3)nc3ccccc23)c(C#N)c1C	-1%	3%	-1%	?	2%	0
Clc1cccc(Cl)c1CNC1CCCC1	4%	9%	2%	3%[38.3 µM]	-3%	104*
CCc1ccc(N=c2c([N+](=O)[O-])nn(-c3ccccc3)n2O)cc1	-1%	·	-2%	-2%[38.3 µM]	40µM*	-2
Cc1ccc(N2C(=O)c3cccc4c(N)ccc(c34)C2=O)c2cccnc12	4µM*	-88%	22%	40µM*	19%	317*
COc1ccc(O)c(CN2CCC3(CC2)c2ccccc2[C@@H](NC(=O)c2cccc(F)c2)[C@@H]3OC)c1	·	·	·	0%	·	·
Cc1cc(-c2ccnc(-n3ncc(C(=O)NCC4COCCO4)c3C)n2)c(C)s1 (stereo not drawn)	·	·	·	7%	·	·
Cc1ccc(C2=CC(c3ccc(Cl)cc3)n3nc(-c4ccc(C)cc4)nc3N2)cc1 (stereo not drawn)	-2%	·	25%	0%	·	·
O=C1Nc2ccccc2/C1=C/c1cccnc1	-1%	-10%	22%	3%	-3%	-3
Cc1ccc(OCc2cc(C(=O)N3CC4C[C@@H]5CC3C[C@H](C4)C5)no2)cc1C	·	-8%	-50%	2%	28µM*	0
O=C(/C=C/c1ccccc1)COC(=O)c1ccccc1	·	-8%	·	3%	·	-1
